Among the data in PubChem BioAssay (NCI) are growth values, retold here.

This is part of a sample that, as a whole, favours compounds with a hit. Of some 83,000 tested, about 20% had one in any assay.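 Growth was measured after 48 h exposure to one concentration of compound in 96-well plates. Values under 10 count as active.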 Unmarked numbers belong to inactive results. The source made the active and inactive calls.

Assay in all cases: NCI-60 one-dose screen, 48 h (100 = growth as untreated, 0 = no growth, -100 = all killed)
Common to all, as to details: 10 µM unless noted

The test system of test [1] is NCI-H23 lung.
The test system of test [2] is NCI-H226 lung.
Test [3] concerns NCI-H322M lung.
The subject of test [4] is HOP-62 NSCLC.
The subject of test [5] is NCI-H460 lung.
For test [6], the system named is NCI-H522 lung.
Test [7] deals with A549/ATCC NSCLC.
The subject of test [8] is 786-0 renal.
The subject of test [9] is COLO 205 colon.
In test [10] the test system is DU-145 prostate.
The test system of test [11] is K-562 leukemia.
For test [12], the system named is MALME-3M melanoma.
The subject of test [13] is MDA-MB-231 breast.
In test [14] the test system is SF-268 CNS.
Test [15] has as its system SF-295 CNS.
The test system of test [16] is SF-539 CNS.
Test [17] relates to UACC-257 melanoma.
Test [18] deals with M14 melanoma.
Test [19] deals with HOP-92 NSCLC.
Test [20] relates to RXF 393 renal.

Consider `COc1ccc(-c2nc3sccn3c2/C=C/C(=O)c2cc(OC)c(OC)c(OC)c2)cc1`, for which the growth in test [1] was 59.9%; in [2], 87.4%; in test [3], 69.4%; in [4], 79.1%; in test [5], 47%; in test [6], 5.02% (active). For the same compound, the growth in test [7] is 60.4%; in [8] it was 78.3%; in [9], 79.2%; in test [10], 75.7%; in [11], 44.2%; in test [12], 53.3%. Further, the growth was 52.8% in test [13]; 67.4% in test [14]; 54.6% in [15]; 53% in test [16]; 69.1% in test [17]; 63.6% in test [18].
`C#CC(=O)Nc1cccc2c1cc(C)n2-c1nc2c(c(NCc3ccccc3)n1)CCCC2`: the growth in test [1] is -43.1% (active); in test [2] it was -40.2% (active); in [3], -82.4% (active); in test [5], -48.3% (active); in test [19], -53.8% (active); in [6], -82.2% (active). Moreover, the growth in [7] is -46.5% (active); in test [8], -53.1% (active); in test [9] it was -69.1% (active); in test [10] it was -97.1% (active); in [11], -13.5% (active); in test [12], -64.4% (active). Besides, the growth in [13] is -53% (active); in test [20], -94.4% (active); in test [14], -29.7% (active); in [15], -85.4% (active); in [16] it was -79.7% (active); in test [17] it was -73% (active). The growth in test [18] is -65.3% (active).
With `CCOC(=O)c1ccc(Nc2ccnc(SCC(=O)c3ccc(C#N)cc3)n2)cc1`, the growth in test [1] was 79.9%; in test [2], 61.4%; in [3], 90.5%; in test [4], 63.4%; in [5] it was 90.5%; in test [6], 27%. The growth was 60.6% in test [7]; 78.4% in test [8]; 70.8% in test [9]; 79.4% in [10]; 50.6% in [11]; 80.9% in [12]. In addition, the growth in test [13] was 81.2%; in test [14], 78%; in [15], 76.2%; in test [16], 83%; in test [17], 77.7%; in test [18] it was 50.5%.
As to `COc1ccc(C(O)c2cc3c(N)c(C(=O)Nc4ccc(Cl)cc4)sc3nc2C)cc1` (configuration not stated), the growth in test [1] was 32.7%; in test [2], 45.3%; in [3], 44.6%; in test [4] it was 29.2%; in [5], 5.37% (active); in test [6], 7.8% (active). In addition, the growth in [7] was 29.5%; in test [8], 55.2%; in [9], 13.6%; in test [10], 6.92% (active); in test [11], 3.42% (active); in [12] it was 21%. Moreover, the growth in test [13] was 41.8%; in [14], 42.8%; in test [15], 14.5%; in [16], 20.7%; in [17], 56.4%.
As to `Cc1cn(-c2cc(C(=O)Nc3cccc(C#Cc4cccc5[nH]nc(N)c45)c3)cc(C(F)(F)F)c2)cn1`, the growth in test [1] is 44.1%; in [2] it was 33.1%; in test [3], 68.4%; in [4] it was 45.1%; in test [5] it was 40.6%; in test [6], 51.7%. Moreover, the growth is 63.2% in test [7]; 66.7% in test [8]; 13.8% in test [9]; 72.5% in [10]; 5.16% (active) in [11]; -12% (active) in test [12]. Besides, the growth in [13] is 29.8%; in test [20] it was 1.89% (active); in test [14], 58.6%; in [15], 67.2%; in test [16], 25.3%; in [17], 18.1%. In [18], the growth is 11.5%.
Turning to `ClCC1(Cn2cnc3c(Cl)nc(Cl)nc32)COC1`, the growth was 69.1% in test [1]; 87.7% in [2]; 100% in test [3]; 103% in [4]; 86.5% in test [5]; 71.9% in test [6]. Further, the growth in [7] is 57.5%; in test [8], 88.4%; in test [9], 80.2%; in [10], 67.8%; in [11] it was 64.7%; in test [12], 102%. The growth is 80.4% in test [13]; 78% in test [14]; 88.8% in test [15]; 103% in test [16]; 75.8% in test [17].
For the compound `CN1C(=O)N(C)C2NC(N/N=C/c3ccccc3)=NC21` (configuration not stated), the growth was 100% in test [1]; 95% in [2]; 94.5% in [3]; 103% in test [5]; 102% in test [19]; 104% in test [6]. Further, the growth was 104% in test [8]; 106% in test [9]; 108% in test [10]; 107% in [11]; 97.9% in [12]; 104% in [13]. Moreover, the growth in [14] was 99.8%; in test [15], 101%; in test [16] it was 94.9%; in test [17], 98.8%; in test [18], 98.8%.
For the compound `CCCCCCC/C=C/[C@H]1O[C@]2(O)C(=O)C=C3C[C@@H](O[C@@H]4O[C@H](CO)[C@@H](O)C(O)[C@@H]4O)C[C@@H]3[C@H]2C=C1C` (some centres not stated), the growth in test [1] was 43.6%; in test [2], -20.8% (active); in test [3], 54.3%; in test [5], 38.3%; in test [19], 11.8%; in [6], -57.6% (active). Besides, the growth is 59.8% in [7]; -52.4% (active) in test [8]; 11.8% in test [9]; 20.6% in test [10]; -5.09% (active) in [11]; 1.95% (active) in test [12]. In addition, the growth was -8.64% (active) in [13]; -80.3% (active) in [20]; 21.8% in [14]; 37.5% in test [15]; -43.7% (active) in [16]; -7.54% (active) in [17]. Also, the growth in test [18] was -23.6% (active).
For the compound `FC(F)(F)Oc1cccc(-c2cc(NCCCCCCNc3cc(-c4cccc(OC(F)(F)F)c4)nc4ccc(N5CCCC5)cc34)c3cc(N4CCCC4)ccc3n2)c1`, the growth in test [1] is -19.9% (active); in [2], 68.5%; in [3], -79.3% (active); in test [5] it was -52.1% (active); in test [19], -23.9% (active); in test [6] it was -49.5% (active). Further, the growth was -75% (active) in test [7]; -83.4% (active) in [8]; -51.9% (active) in [9]; -5.9% (active) in test [10]; -48.7% (active) in test [11]; -96.2% (active) in [12]. For the same compound, the growth in [13] was -91.5% (active); in [14] it was -65.5% (active); in test [15] it was 34.1%; in [16] it was 8.48% (active); in test [17], -9.02% (active); in test [18] it was -84% (active).
